Bioassay records: PubChem BioAssay, Broad Institute
IDE exosite FP: displaces the probe from the exo-site of human IDE; P14735; purified IDE, FL-6b probe fluorescence polarization; hits give low values; z-score at 20 µM; actives 6.3% (n = 17,000); AID 1259349;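 active = z-score of -3 or lower, meaning strong loss of probe binding signal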;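 note: His-tagged human IDE residues 42-1019 made in E. coli with 30 nM FL-6b probe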
Target sequence (P14735 42-1019 limits assumed): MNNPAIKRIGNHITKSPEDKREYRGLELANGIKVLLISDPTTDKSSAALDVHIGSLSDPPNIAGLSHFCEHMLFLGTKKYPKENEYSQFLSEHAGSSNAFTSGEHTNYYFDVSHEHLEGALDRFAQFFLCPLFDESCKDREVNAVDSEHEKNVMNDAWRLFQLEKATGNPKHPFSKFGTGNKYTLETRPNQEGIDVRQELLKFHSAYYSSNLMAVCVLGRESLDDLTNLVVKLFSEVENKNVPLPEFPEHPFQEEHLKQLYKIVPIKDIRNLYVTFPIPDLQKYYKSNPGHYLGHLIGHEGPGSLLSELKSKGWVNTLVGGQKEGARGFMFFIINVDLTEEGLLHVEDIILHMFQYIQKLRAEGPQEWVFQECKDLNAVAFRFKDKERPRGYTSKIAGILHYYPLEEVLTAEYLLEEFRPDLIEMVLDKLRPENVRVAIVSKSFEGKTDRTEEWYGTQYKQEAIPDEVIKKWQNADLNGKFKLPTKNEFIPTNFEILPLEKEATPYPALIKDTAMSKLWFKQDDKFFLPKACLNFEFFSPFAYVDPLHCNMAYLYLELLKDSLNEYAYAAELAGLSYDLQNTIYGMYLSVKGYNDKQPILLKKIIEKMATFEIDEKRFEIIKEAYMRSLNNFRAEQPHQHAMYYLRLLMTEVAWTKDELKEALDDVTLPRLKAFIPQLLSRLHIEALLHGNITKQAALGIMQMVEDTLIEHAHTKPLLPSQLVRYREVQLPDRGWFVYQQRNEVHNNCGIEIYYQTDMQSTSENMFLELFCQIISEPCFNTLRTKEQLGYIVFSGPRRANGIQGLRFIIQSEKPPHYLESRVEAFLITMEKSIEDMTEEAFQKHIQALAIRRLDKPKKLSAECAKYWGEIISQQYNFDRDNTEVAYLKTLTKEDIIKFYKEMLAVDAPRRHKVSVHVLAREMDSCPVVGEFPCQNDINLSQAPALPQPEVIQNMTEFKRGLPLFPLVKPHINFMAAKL
Each line names hits and unclear results; the compound was inactive in the other large screens. The full list was thinned out, with hits kept by preference.

CN(C)C(=O)c1ccc(-c2ccc([C@@H]3[C@@H](CO)N4CCCCN(Cc5ccncc5)C[C@H]34)cc2)cc1	none
C/C=C/c1ccc([C@H]2[C@H](CO)N3C(=O)CN(Cc4ccc(C)cc4)C[C@@H]23)cc1	IDE exosite FP -5
C[C@@H]1CN([C@@H](C)CO)C(=O)c2ccccc2-c2ccccc2CO[C@H]1CN(C)C(=O)CCC(F)(F)F	none
Cc1cccc(-c2ccc([C@H]3[C@H](CO)N4CCCCN(S(=O)(=O)c5ccccc5C)C[C@@H]34)cc2)c1	none
C[C@@H](O)C#Cc1ccc([C@@H]2[C@H]3CN(CC4CC4)CCCCN3[C@H]2CO)cc1	none
COc1ccccc1-c1ccc2c(c1)[C@H]1[C@H](CCN1C(=O)CN1CCOCC1)[C@H](CO)N2C	IDE exosite FP -3.3
C/C=C/c1ccc(C2[C@@H]3CN(C(=O)Cc4ccccc4)C[C@H]2N3)cc1 (some centres not stated)	none
CC(C)[C@H]1C(=O)N[C@@H](c2ccc(F)cc2)CC=CC[C@H](C)Oc2ccccc2C(=O)N1C (mixture of isomers)	none
O=C(CN1CCOCC1)N1C[C@@H]2N[C@H](C1)C2c1ccc(-c2ccccc2)cc1 (some centres not stated)	none
OC[C@@H]1[C@@H](c2ccc(/C=C/c3ccccc3)cc2)[C@H]2CN(Cc3ccncc3)CCCCN12	IDE exosite FP -5.15
COc1ccc(-c2ccc([C@H]3[C@@H](CO)N4C(=O)CN(C(=O)c5cccnc5)C[C@H]34)cc2)cc1	IDE exosite FP -4.9
CO[C@@H]1CC[C@H]2CCN(C)C(=O)[C@H](C)CN(C)C(=O)c3cc(C#N)ccc3OC[C@H]1O2	none
CCCC(=O)N1CC2(C1)CN(S(=O)(=O)c1ccc(C)cc1)[C@H](CO)c1[nH]c3cc(OC)ccc3c12	none
OC[C@@H]1[C@H](c2ccc(-c3ccc(F)cc3)cc2)[C@H]2CN(Cc3ccncc3)CCCCN12	none
COCC(=O)N1CCCCN2[C@H](CO)[C@H](c3ccc(C#Cc4ccccc4)cc3)[C@H]2C1	IDE exosite FP -6.34
COc1cccc(NC(=O)Nc2ccc3c(c2)C(=O)N(C)C[C@@H](OC)[C@@H](C)CN[C@@H](C)CO3)c1	none
N#C[C@@H]1[C@H](c2ccc(C#CC3CC3)cc2)[C@@H](CO)N1S(=O)(=O)c1ccccc1	none
CCC(=O)NC[C@H]1N[C@H](CO)[C@@H]1c1ccc(-c2ccccc2F)cc1	none
COc1ccc2c3c(n(C)c2c1)[C@H](CO)NCC31CCN(C(=O)Nc2ccc3c(c2)OCO3)CC1	none
COc1ccc(-c2ccc([C@@H]3[C@@H](CO)N(C(=O)c4cccc(F)c4)[C@H]3C#N)cc2)cc1	none
C/C=C/c1ccc([C@H]2[C@H]3CN(Cc4ccccc4)CC(=O)N3[C@H]2CO)cc1	none
O=C(NC1CCCCC1)N1CC(=O)N2[C@@H](CO)[C@@H](c3ccc(C4=CCCC4)cc3)[C@@H]2C1	none
C/C=C/c1ccc2c(c1)[C@H]1[C@H](CCN1S(=O)(=O)c1ccccc1F)[C@H](CO)N2	none
OC[C@@H]1[C@@H](c2ccc(C#Cc3ccccc3F)cc2)[C@@H]2CN(Cc3cncnc3)CCCCN12	IDE exosite FP -6.32
OC[C@H]1[C@H](c2ccc(-c3cccnc3)cc2)[C@@H]2CN(CC3CC3)CCCCN12	none
COCC(=O)N1CC(=O)N2[C@H](C1)[C@H](c1ccc(C#Cc3cccnc3)cc1)[C@@H]2CO	none
CCS(=O)(=O)N1CC(=O)N2[C@H](CO)[C@@H](c3ccc(-c4ccccc4C)cc3)[C@@H]2C1	IDE exosite FP -16
CC(C)C#Cc1ccc([C@@H]2[C@@H](CO)N3C(=O)CN(C(=O)NC4CCCC4)C[C@@H]23)cc1	none
CCN(C[C@@H]1N[C@@H](CO)[C@H]1c1ccc(-c2cccc(F)c2)cc1)C(=O)COC	none
COCC(=O)N1CC(=O)N2[C@H](C1)[C@H](c1ccc(-c3ccccc3F)cc1)[C@@H]2CO	none
OC[C@@H]1[C@H](c2ccc(-c3ccccc3F)cc2)[C@@H]2CN(Cc3cccnc3)CCCCN12	none
Cc1ccccc1-c1ccc([C@@H]2[C@H](CO)N3CCCCN(CC4CC4)C[C@@H]23)cc1	IDE exosite FP -9.6
Cc1ccccc1-c1ccc([C@H]2[C@H](CO)N3CCCCN(CC4CC4)C[C@@H]23)cc1	none
CCC(=O)Nc1ccc2c(c1)OC[C@@H](C)N(Cc1ccccc1)C[C@@H](C)[C@@H](OC)CN(C)C2=O	none
CN(C)CC(=O)N1[C@H](C#N)[C@H](c2ccc(-c3ccc(C(=O)N(C)C)cc3)cc2)[C@H]1CO	none
CC(C)C#Cc1ccc([C@@H]2[C@@H](CO)N3C(=O)CN(C(=O)NC4CCCC4)C[C@H]23)cc1	none
Cc1cccc(-c2ccc([C@H]3[C@@H](CO)N4C(=O)CN(C(=O)NC5CCCCC5)C[C@@H]34)cc2)c1	IDE exosite FP -10.1
COc1ccc(NC(=O)N2CC(=O)N3[C@@H](CO)[C@H](c4ccc(C#CCC5CCCC5)cc4)[C@@H]3C2)cc1	none
COc1ccc(-c2ccc([C@@H]3[C@@H](CO)N4CCCCN(CC5CCOCC5)C[C@H]34)cc2)cc1	none
C/C=C/c1ccc([C@H]2[C@H]3CN(C(=O)Nc4ccc(OC)cc4)CCCCN3[C@H]2CO)cc1	none
O=C(NC1CCCCC1)N1CC(=O)N2[C@H](CO)[C@@H](c3ccc(-c4cccc(F)c4)cc3)[C@H]2C1	none
CC[C@@H]1C/C=C\C[C@H](C(C)C)NC(=O)CCC(=O)N1	none
